Compound activity deposited in PubChem by National Center for Advancing Translational Sciences (NCATS).
TRb-SRC2 inh: TRbeta-SRC2 interaction inhibition. P10828. TRbeta-SRC2 peptide binding, fluorescence polarization; receptor liganded with 1 µM T3. Potency, µM (top dose mostly 106 µM), usual class: inhibitors. 280,000 compounds, 0.065% hits; active = well fitted inhibition curve with a large enough effect; inconclusive = small, poorly fitted or top-dose-only effect, or effect the other way; also: nearly all actives have a fitted effect of over 50% in size
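TRb LBD 0.6 uM + Texas Red SRC2 peptide 20 nM, 1 uM T3, Tris buffer w/ 5% DMSO; compound pinned, 5 h RT; FP read ex 555/em 632; normalized to unbound and bound controls.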
TR SRC2 fluor cs: Texas Red fluorescence interference in TRb-SRC2 counter-screen. AID 1479. TRb/SRC2 Texas Red total fluorescence interference. 280,000 compounds, 0.29% hits. Potency, µM (top dose mostly 106 µM); active = well fitted curve in either direction with a large enough effect; inconclusive = small, poorly fitted or top-dose-only effect
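Human TRβ ligand-binding domain (0.6 uM) and Texas Red SRC2 peptide (20 nM) in Tris buffer with 1 uM T3 and 5% DMSO were incubated with pinned compound for 5 hr at ambient temperature. Total fluorescence was computed as S + 2P (555/632 nm).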
FBPA coupling cs: counter-screen for Giardia aldolase inhibitors: coupling enzyme system | coupling enzyme system counterscreen, AmpLite Red fluorescence | activity change, negative = inhibition, % at 58.2 µM, hits read low | 290,000 compounds, 0.67% hits | AID 2472; in the data active = activity change below about -30%
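Compounds tested against the coupling enzymes alone at 57.5 uM final; readout was AmpLite Red fluorescence (525/598 nm) after 20 min at RT.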
RGS12 GoLoco inh: blocks human Gai1 binding to RGS12 GoLoco peptide, red readout; Gai1:RGS12 GoLoco peptide FP, rhodamine, 10 min; 230,000 compounds, 0.44% hits; Potency, µM (titrated, usually from 61.6 µM), most hits filed as inhibitors; P63096; active = well fitted inhibition curve with a large enough effect, not every such curve was filed as active; inactive = no such curve, though single readings can be large or run the other way; also: nearly all actives have a fitted effect of over 30% in size
Target sequence (P63096 whole entry, looked up): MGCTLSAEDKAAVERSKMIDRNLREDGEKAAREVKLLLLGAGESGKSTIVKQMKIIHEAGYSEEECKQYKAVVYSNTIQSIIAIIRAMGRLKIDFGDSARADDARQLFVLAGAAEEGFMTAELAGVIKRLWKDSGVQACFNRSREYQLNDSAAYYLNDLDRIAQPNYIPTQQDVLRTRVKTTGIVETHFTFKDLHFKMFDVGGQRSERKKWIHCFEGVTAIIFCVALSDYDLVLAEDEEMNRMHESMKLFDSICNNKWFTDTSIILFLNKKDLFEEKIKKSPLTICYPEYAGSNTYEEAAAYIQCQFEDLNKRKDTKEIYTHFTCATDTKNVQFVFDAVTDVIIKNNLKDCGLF
Of the large screens only hits and unclear results are named; the others gave an inactive call; ! = repeats disagree; [ ] = dose if it differs, or a comment. An excerpt weighted towards active compounds, which were near 0.93% of everything screened.

Cc1ccc(-c2c(C(=O)N3CCN(c4cc(Cl)ccc4C)CC3)oc(=O)c3ccccc23)cc1	none (no result: FBPA coupling cs, RGS12 GoLoco inh)
Nc1cc(N)c(OCC(F)(F)F)cc1OCC(F)(F)F	TRb-SRC2 inh inconclusive, FBPA coupling cs -50
C[C@H]1Cc2c(COc3ccccc3)nc3c(c2CO1)CN(C(=O)NCCc1c[nH]c2ccccc12)CC3	none
COc1ccc(OC)c2c1C(=O)c1ccccc1C2=O	RGS12 GoLoco inh 7.9µM
Cc1cccc(N2CC(C(=O)Nc3nnc(SCC(=O)Nc4nccs4)s3)CC2=O)c1 (configuration not stated)	none
CN(Cc1ccccc1)S(=O)(=O)c1cccc2cccnc12	FBPA coupling cs -31
COC(=O)c1c(C(=O)OC)c2cccc3cc(-c4ccccc4)c4ccc1c4n32	RGS12 GoLoco inh 18µM
COC(=O)c1cc2c(-c3ccccc3)cc3ccccn3c-2c1C(=O)OC	none
Cc1noc(C)c1C(=O)N1CCC[C@@]2(CCN(Cc3cc(C(F)(F)F)cc(C(F)(F)F)c3)C2)C1	none (no result: TRb-SRC2 inh, TR SRC2 fluor cs)
CCCCCCCCCC(=O)OC	none (no result: FBPA coupling cs, RGS12 GoLoco inh)
COc1ccc(CNC(=O)C(=O)Nc2c3c(nn2-c2ccccc2)CSC3)cc1	none (no result: FBPA coupling cs, RGS12 GoLoco inh)
O=C1Nc2ccc(NS(=O)(=O)c3cccs3)c3cccc1c23	FBPA coupling cs -56
COc1cc(CNc2ccc(O)cc2)cc(Br)c1OCc1ccccc1F	FBPA coupling cs -57
COc1ccc(S(=O)(=O)N(CC(=O)Nc2ccccc2Br)Cc2ccccc2)cc1	none (no result: FBPA coupling cs, RGS12 GoLoco inh)
O=c1cc(-c2ccccc2)oc2cc(O)c(O)c(O)c12	TRb-SRC2 inh inconclusive, TR SRC2 fluor cs 45µM![quencher], FBPA coupling cs -45
C/C(=N\S(=O)(=O)c1ccc(C)cc1)NC(=S)Nc1ccccc1	none
Cc1ccc2[nH]c(=O)c(C(c3nnnn3C3CCCC3)N3CCCc4ccccc43)cc2c1 (configuration not stated)	FBPA coupling cs -44
CCC(NC(=O)Nc1ccc(O)cc1)(C(F)(F)F)C(F)(F)F	TRb-SRC2 inh inconclusive, FBPA coupling cs -43
CCn1c(SCC(=O)N/N=C/C=C/c2ccco2)nnc1-c1ccc(OC)cc1	FBPA coupling cs -39
Cc1cccc(NC(=O)Cn2c(=O)n(Cc3ccccc3)c(=O)c3sc4ccccc4c32)c1	TR SRC2 fluor cs 25µM[quencher] (no result: FBPA coupling cs, RGS12 GoLoco inh)
COc1c(O)cc2oc(-c3ccc(O)cc3)cc(=O)c2c1O	none
COC(=O)C1=COC(C)C2CN3CCc4c([nH]c5ccccc45)C3CC12 (configuration not stated)	none (no result: RGS12 GoLoco inh)
CC(=Nc1ccccc1N)c1c(C)cc(=O)n(O)c1O	FBPA coupling cs -30! (no result: RGS12 GoLoco inh)
O=C(O)c1cccc(-n2cccc2/C=C2/NC(=O)N(c3ccc(Cl)cc3)C2=O)c1	TRb-SRC2 inh inconclusive, TR SRC2 fluor cs 18µM[quencher]
Cc1ccc(C)n1-c1ccccc1N	FBPA coupling cs -56
c1ccc2[nH]c(SN3CCOCC3)nc2c1	RGS12 GoLoco inh 8.9µM
Cc1[nH]c2ccccc2c1C(c1ccccn1)c1c(C)[nH]c2ccccc12	FBPA coupling cs -71
O=C(N/N=C/c1cccnc1)c1ccccc1OCc1ccc(Br)cc1	FBPA coupling cs -38
O=C1c2ccccc2C(=O)c2c(Nc3ccc(CCO)cc3)ccc(O)c21	none
O=C(CCCOc1ccc(Cl)cc1Cl)N/N=C/c1cccc([N+](=O)[O-])c1	FBPA coupling cs -39
O=C(Cn1ncc2c3ccccc3n(Cc3cccc(Cl)c3)c2c1=O)N1CCCCCC1	none (no result: FBPA coupling cs, RGS12 GoLoco inh)
CCCCn1c(-c2ccsc2)nc2c1c(=O)[nH]c(=O)n2CCC	FBPA coupling cs -31
CCCn1c2ccccc2c2cnn(CC(=O)Nc3cc(OC)c(OC)c(OC)c3)c(=O)c21	TR SRC2 fluor cs 18µM[quencher] (no result: FBPA coupling cs, RGS12 GoLoco inh)
Cc1ccc(NC(=O)CSc2nncn3c2cc2sccc23)cc1F	none (no result: FBPA coupling cs, RGS12 GoLoco inh)
CC12CCC=CC1C(c1ccc3ccccc3c1)N(Cc1ccccc1)C2=O (configuration not stated)	none (no result: RGS12 GoLoco inh)
COC(=O)CCCC1=CC2=CC(=O)C(C)(OC(=O)c3cccs3)C(=O)C2=CN1CCc1c[nH]c2ccccc12 (configuration not stated)	FBPA coupling cs -36!
CCCCn1c(NC(=O)c2ccccc2)c(C#N)c2nc3ccccc3nc21	FBPA coupling cs -53 (no result: RGS12 GoLoco inh)
CCn1cc2nc(SCC(=O)Nc3ccc(OC)c(OC)c3)n(Cc3ccc(OC)cc3)c(=O)c2n1	none (no result: TRb-SRC2 inh, TR SRC2 fluor cs, RGS12 GoLoco inh)
COc1ccc(C)cc1NC(=O)c1cc(S(=O)(=O)N2CCCCC2)c[nH]1	none (no result: FBPA coupling cs, RGS12 GoLoco inh)
CC(=O)C(Sc1nccc(-c2cccs2)n1)C(C)=O	FBPA coupling cs -51
CCCCC(CC)COC(=O)/C=C\C(=O)OCC(CC)CCCC (configuration not stated)	none (no result: FBPA coupling cs, RGS12 GoLoco inh)
CCOC(=O)CCN1C(=O)[C@H]2[C@H]3[C@H](O)[C@H](O)C/C(=N/NC(=O)OCC)[C@H]3CC[C@@H]2C1=O	none (no result: RGS12 GoLoco inh)
CC(=O)Oc1cc2c(C(C)=O)coc2c2ccccc12	none
O=C(NCCc1csc2nc(-c3cccc(F)c3)nn12)c1ccc(Br)o1	none (no result: FBPA coupling cs, RGS12 GoLoco inh)
Cc1ccccc1-n1c(C)cc(/C=N/Nc2ccc([N+](=O)[O-])cn2)c1C	RGS12 GoLoco inh 3.2µM
CN(C)C(=O)c1ccc(-c2nc(NCc3ccccc3)c3ccccc3n2)cc1	none
CC(C)(C)C(=O)[C@@H]1[C@@H]2C(=O)N(C3CCCCC3)C(=O)[C@@H]2[C@H]2c3ccccc3C=CN12	none
O=C(O)c1ccc(S(=O)(=O)N[C@H](Cc2c[nH]c3ccccc23)C(=O)O)cc1	none (no result: RGS12 GoLoco inh)
Cc1ccccc1-c1nn2c(=O)cc(CN3CCN(S(=O)(=O)c4ccc(Cl)cc4)CC3)nc2s1	none (no result: FBPA coupling cs, RGS12 GoLoco inh)
O=c1c2ccccc2oc2cc(O)c(C3COCC(CO)C(O)C(O)C3O)c(O)c12 (configuration not stated)	none
CCOc1ccccc1NC(=O)CCS(=O)(=O)c1cccs1	none (no result: TRb-SRC2 inh, TR SRC2 fluor cs, RGS12 GoLoco inh)
CC(C)(C)c1cc[n+](C2=C([O-])c3ccccc3C(=O)/C2=N\S(=O)(=O)c2ccccc2)cc1	FBPA coupling cs -60
COc1ccc(-c2ccc(C(C)=O)cc2)cc1C1C2C=CCC(C)C2C(=O)N1Cc1ccccc1 (configuration not stated)	none (no result: RGS12 GoLoco inh)
COc1cc(OC)c2c(OC)c(-c3ccc4c(c3)OCO4)c(=O)oc2c1	none
CCC(=O)c1ccc(NC(C)=O)cc1O	none
CC(=O)Nc1ccc2c(c1)C(C)(C)C(C)N2C (configuration not stated)	TRb-SRC2 inh inconclusive, TR SRC2 fluor cs 40µM[fluorescent]
CCCCC(CC)COP(=O)(O)OCC(CC)CCCC (configuration not stated)	none (no result: FBPA coupling cs, RGS12 GoLoco inh)
CC(=O)c1cc(O)c2ccccc2c1O	FBPA coupling cs -33, RGS12 GoLoco inh 14µM
Cn1c(C(=O)NCCc2ccccc2)cc2sc(Cl)cc21	none (no result: FBPA coupling cs, RGS12 GoLoco inh)
Cc1ccc(S(=O)(=O)NCc2ccc3c(c2)cc(C)n3C)cc1	TRb-SRC2 inh inconclusive, TR SRC2 fluor cs 45µM[fluorescent]
CC(=O)Nc1ccc(NC(=O)CCC(=O)c2ccc(C)cc2)cc1	none (no result: FBPA coupling cs, RGS12 GoLoco inh)
Cn1c2c(c(=O)n(C)c1=O)C1(C(=O)Nc3ccccc31)C(C#N)=C(N)O2 (configuration not stated)	FBPA coupling cs -54
CCCNC(=O)CSc1nc2ccccc2nc1Cc1ccc(Cl)cc1	none (no result: FBPA coupling cs, RGS12 GoLoco inh)
COc1ccc(/C=N/NC(=O)CC(=O)NCc2cccnc2)c(OC)c1	none
O=C(Cc1coc2ccc3ccccc3c12)N1CCCC1	FBPA coupling cs -37
CC(C)C(=O)Nc1ccc(NC(=O)c2cccs2)cn1	FBPA coupling cs -44
CCn1c(=O)c(NC(=O)c2ccccc2)c2n(c1=S)CCCCC2	FBPA coupling cs -35
CCOc1ccc(NC(=O)C(c2ccccn2)N(C(=O)CCl)c2ccc(OCC)cc2)cc1 (configuration not stated)	none
Nc1c(CO)nnn1-c1ccccc1	RGS12 GoLoco inh 3.2µM
COc1cccc(/C=N/N2C(=O)C3C4c5ccccc5C(c5ccccc54)C3C2=O)c1OC (configuration not stated)	none
